Lamin A splicing: changes lamin A minigene splicing in HeLa cells; HeLa LMNA splicing GFP/RFP minigene ratio, 48 h; Potency, µM (top dose mostly 46.1 µM), for the others: at the top dose ratio change, negative = inhibition, most hits filed as inhibitors; 0.01% of 200,000 active; active = well fitted inhibition curve with a large enough effect in the signal ratio, with a control signal flat, not every such curve was filed as active; inconclusive = small, poorly fitted or top-dose-only effect, or effect the other way, or a change in a side signal; the % refers to the signal ratio; also: % is scaled to controls: 0 for no effect and ±100 for the full control effect
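S3 HeLa cells stably expressing lamin A-EGFP splicing minigene plus DsRed2, 600 cells/well, 48 h compound exposure at 37C. Laser-scanning cytometry; analysed as GFP (500-530 nm)/RFP (575-640 nm) total intensity ratio; 0.5% DMSO vehicle.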
HTT cytoprotect: cytoprotection in Huntington HTT-Q103 PC12 cell model; AID 1471; 0.14% of 230,000 active; Potency, µM (highest dose often 56.4 µM), for the others: cytoprotection (ATP increase), hits mostly activators; PC12 HTT-Q103 induced, cytoprotection, ATP luminescence, 40 h; also: % of control where 0% means no effect; nearly all actives have a fitted effect of over 45% in size
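Rat PC12, Q103 Htt exon1-GFP fusion, ecdysone promoter; tebufenozide inducer 100 nM final; compound titration; qHTS, 1500 cells/well; ATPlite luminescent read.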
HPGD block: inhibitors of human 15-hydroxyprostaglandin dehydrogenase (HPGD) | P15428 | Potency, µM, for the others: at the highest dose activity change, negative = inhibition, hits mostly inhibitors | AID 894 | purified HPGD, NADH fluorescence kinetic, PGE2 substrate | 4.3% of 150,000 active; active = well fitted inhibition curve with a large enough effect, not every such curve was filed as active; inconclusive = small, poorly fitted or top-dose-only effect, or another doubt; inactive = no such curve, though single readings can be large or run the other way; also: % is scaled to controls: 0 for no effect and ±100 for the full control effect
Target sequence (P15428 whole entry, looked up): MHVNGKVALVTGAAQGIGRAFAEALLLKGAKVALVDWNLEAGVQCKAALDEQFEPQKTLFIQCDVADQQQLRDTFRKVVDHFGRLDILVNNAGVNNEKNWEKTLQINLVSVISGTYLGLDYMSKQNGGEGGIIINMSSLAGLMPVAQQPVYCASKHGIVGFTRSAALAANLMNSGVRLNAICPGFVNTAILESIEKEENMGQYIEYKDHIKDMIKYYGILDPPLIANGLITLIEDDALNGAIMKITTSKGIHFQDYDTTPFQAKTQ
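NADH formation kinetics: reaction with 30 uM PGE2 and 1 mM NAD+ (final), 20 nM enzyme, Tris-HCl pH 8 with Tween 20, after 15 min compound preincubation at room temperature. Fluorescence change, last versus first of five reads.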
ALDH1A1 inh: blocks purified human ALDH1A1 activity. 7.3% of 220,000 active. Potency, µM (series often up to 75.3 µM), without a hit: top-dose activity, negative = inhibition, hits mostly inhibitors. P00352. Purified ALDH1A1, NADH fluorescence, propionaldehyde substrate; active = well fitted inhibition curve with a large enough effect, not every such curve was filed as active; inconclusive = small, poorly fitted or top-dose-only effect, or another doubt; inactive = no such curve, though single readings can be large or run the other way;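 also: plate controls were no enzyme wells and a reference inhibitor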
Target sequence (P00352 whole entry, looked up): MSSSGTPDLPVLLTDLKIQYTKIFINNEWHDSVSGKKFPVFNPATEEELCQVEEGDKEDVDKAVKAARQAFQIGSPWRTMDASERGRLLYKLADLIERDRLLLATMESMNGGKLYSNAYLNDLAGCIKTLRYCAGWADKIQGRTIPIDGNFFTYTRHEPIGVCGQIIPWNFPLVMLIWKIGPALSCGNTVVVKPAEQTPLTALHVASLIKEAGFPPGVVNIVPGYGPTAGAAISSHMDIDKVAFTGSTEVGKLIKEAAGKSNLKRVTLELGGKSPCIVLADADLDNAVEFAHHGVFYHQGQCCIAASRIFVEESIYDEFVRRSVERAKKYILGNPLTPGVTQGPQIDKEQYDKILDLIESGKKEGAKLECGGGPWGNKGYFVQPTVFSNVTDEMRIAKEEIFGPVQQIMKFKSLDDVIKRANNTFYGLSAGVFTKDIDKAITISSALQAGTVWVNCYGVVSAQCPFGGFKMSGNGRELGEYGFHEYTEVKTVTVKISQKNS
HttQ103 aggreg: reduces HttQ103-GFP aggregates in PC12 cells; Potency, µM (highest dose often 46.1 µM), for inactives: top-dose activity change, negative = inhibition, most hits filed as inhibitors; 1.1% of 220,000 active; PC12 HttQ103-GFP aggregates, Acumen cytometry, 40 h; also: % is scaled to controls: 0 for no effect and ±100 for the full control effect; nearly all actives have a fitted effect of over 60% in size
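Inducible Q103 Huntingtin exon 1–GFP PC12 line, 1500 cells/well in phenol red free DMEM with 5% equine and 5% calf serum. Tebufenozide 100 nM induced expression; compounds titrated; aggregates quantified by cytometry.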
KinaseGlo FLuc: counter-screen: inhibitors of Kinase-Glo firefly luciferase. Q27757. Kinase-Glo luciferase, ATP luminescence, 8 min. Potency, µM (doses to about 38.3 µM), inactives show at the top dose activity change, negative = inhibition, hits mostly inhibitors. 0.28% of 200,000 active. AID 1379; also: % is scaled to controls: 0 for no effect and ±100 for the full control effect; nearly all actives have a fitted effect of over 60% in size
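Inhibition of Kinase-Glo luciferase light generation was assessed at 10 uM ATP in pH 7.2 imidazole buffer, with luminescence measured after eight minutes at ambient temperature.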
An asterisk follows results filed as active; ? = inconclusive; nt = no result shown; ! = a repeat was not active; [ ] = another dose, or the depositor's remark. In the library only some 9% were active in any assay of this set; here they are far more common. Unless noted, calls follow the shape of the dose curve; as a rule, active = well fitted curve in the direction sought with a large enough effect; inconclusive = small, poorly fitted or top-dose-only effect, or another doubt; inactive = no such curve, though single readings can be large; an effect the other way counts as inactive or inconclusive. Potency is read from the fitted curve at half-maximal effect.

SMILES | Lamin A splicing | HTT cytoprotect | HPGD block | ALDH1A1 inh | HttQ103 aggreg | KinaseGlo FLuc
Cc1ccc(C(=O)c2sc3nsc(C)c3c2N)cc1 | 13% | 13% | -27% | 14µM* | 2% | -4%
COc1cccc(-c2cn3c(n2)sc2cc(C(=O)NCc4cccs4)ccc23)c1 | 2%[46 µM] | nt | nt | nt | nt | nt
Cn1c(=O)c2c(nc(N3CCCCCC3)n2CC(O)COc2ccccc2)n(C)c1=O (centres undefined) | -1% | -9%[10 µM] | -9% | 1.6µM* | 20% | -2%
CC(C)Cc1cc(C(=O)Nc2sc3c(c2C#N)CCC3)no1 | -29% | -4% | ? | 22µM* | -18% | -4%
COc1ccc(-n2c(CNc3ccc(C)cc3)nnc2SCc2ccccc2)cc1 | ? | -42%[10 µM] | -21% | -8% | -1% | 2%
CCOC(=O)Cc1csc(CC(N)=O)n1 | nt | 3%[10 µM] | nt | nt | -20%[9.22 µM] | nt
CCN1C(=S)SC(=O)C1=C1C=C(C)N(Cc2ccco2)C(C)=C1 | ? | -39% | -29% | 2.5µM* | ? | -1%
CC(=O)C1=C(C)NC(SCC(=O)c2ccc(C)cc2)=C(C#N)C1c1ccco1 (centres undefined) | -5% | -10% | 28µM* | 10µM* | -4% | 4%
COC(=O)C1=C(C(=O)OC)[C@@H]2N(C)c3ccc(OC)cc3[C@@]23C[C@@H](C(=O)OC)N(C(=O)c2cccs2)C3=N1 | ? | 16%[10 µM] | 1% | -1%[13.5 µM] | nt | -1%[7.66 µM]
COc1ccc(C(=O)CSc2nnc3ccccn23)cc1OC | nt | -32% | nt | 10% | 4% | -2%
CC(=O)NC(CC(=O)NC1CCCCCC1)c1ccccc1 (centres undefined) | -2% | 12%[10 µM] | 1% | -3% | -27% | 3%
CCOc1ccc2nc(NC(=O)CSC3=NCCS3)sc2c1 | ? | -28% | -21% | 25µM* | ? | 13%
CS(=O)(=O)N(CC(=O)Nc1ccccc1-c1ccccc1)c1cccc(F)c1 | nt | -9%[10 µM] | nt | 1% | 4%[9.22 µM] | -1%
Cc1ccc(NC(=S)Nc2ccc3nc(-c4ccccn4)c(-c4ccccn4)nc3c2)cc1C | -2% | -1%[0.074 µM] | -26% | 18µM* | 24% | -2%
O=C1c2ccccc2C(=O)N1/N=C/c1ccc(O)c(O)c1 | 2% | nt | -30% | -8% | -3% | -6%
CCOC(=O)C1=C(N)n2c(s/c(=C/c3ccco3)c2=O)=C(C(=O)OC)C1c1ccco1 (centres undefined) | -15% | -63% | -29% | ? | 30% | 2%
Fc1ccccc1/C=C1\CCCC2=C1NC(=S)NC2c1ccccc1F (centres undefined) | ? | -40% | nt | 0.79µM* | ? | 4%
CCOC(=O)C1(CCCc2ccccc2)CCN(C(=O)CCOC)CC1 | nt | -20%[10 µM] | nt | 0.45µM* | 1%[9.22 µM] | nt
CN(C)C=NC(=O)c1cc(C(=O)c2ccccc2)c[nH]1 | nt | -24% | nt | -8% | 25% | -1%
Cc1ccc(-c2cnn(-c3cccc([N+](=O)[O-])c3)c2N)cc1 | 0% | -56% | 35µM* | ? | ? | -10%
COc1ccc(C(=O)CCN2CCCCCC2)cc1 | ? | -40% | -16% | 0.063µM* | ? | -4%
CC(C)=N/N=C1\NC(=O)C(C)S1 (centres undefined) | nt | -4%[10 µM] | nt | 20% | -7%[9.22 µM] | nt
CC(C)NC(=O)c1cc(-c2ccco2)nn1-c1ccc(Cl)cc1 | -6% | -7% | ? | 28µM* | -12% | -2%
COc1ccc(C(=O)Nc2ccc3nc(N4CCCCC4)cc(C)c3c2)c(OC)c1 | -14% | 4%[10 µM] | ? | -1% | 17% | -2%
CN(/C=C/C(=C\C=[N+](C)c1ccccc1)OCCCS(=O)(=O)[O-])c1ccccc1 | nt | -2%[10 µM] | nt | 32µM* | -9%[9.22 µM] | 2%
SMILES | Lamin A splicing | HTT cytoprotect | HPGD block | ALDH1A1 inh | HttQ103 aggreg | KinaseGlo FLuc
Cc1sc2c(c1C)CN(Cc1ccncc1)CN2C(=O)c1ccco1 | -7% | -7% | -22% | 25µM* | 6% | -6%
COc1cc(NCCCC(C)N)c2ncccc2c1 (centres undefined) | 3% | -7%[10 µM] | -17% | 22µM* | 18µM*! | -6%
COc1ccc(CCNC(=O)C2CCCN(S(=O)(=O)c3cnc[nH]3)C2)cc1OC (centres undefined) | -5% | -10% | 3% | 15% | 6% | -1%
Cc1nc2cnc(Oc3cccc(Cl)c3)nc2n(CCc2ccccc2)c1=O | nt | -52% | -12% | 6.3µM* | nt | -2%
Cc1cccc(N2CCN(c3ccc(N4C(=O)CCCC4=O)cc3[N+](=O)[O-])CC2C)c1 (centres undefined) | ? | -6%[10 µM] | -23% | ? | -14% | 2%
CCOC(=O)N1CCC(NC(=O)c2ccc(CS(=O)(=O)c3c(Cl)cccc3Cl)o2)CC1 | -6% | -5% | -7% | ? | ? | -1%
CC(C)(C)C(=O)C[n+]1cccc(C(N)=O)c1 | 0%[46 µM] | -14% | nt | 6% | 15% | 3%
CCc1cc(C(=O)c2ccc(OC)cc2)c(N)s1 | nt | nt | nt | nt | 0.11µM* | nt
O=C(/C=C/c1ccccc1)N/C(=C/c1ccccc1)C(=O)N1CCCCC1 | -5% | -14% | nt | 14µM* | -9% | nt
Cc1cc(C)c(C(=O)CSc2nc3ccccc3c(=O)[nH]2)cc1C | ? | -40% | nt | ? | 2% | -1%
COc1ccc(/C=N/NC(=O)c2cccnc2)cc1COc1ccc([N+](=O)[O-])c(C)c1 | nt | -50%[10 µM] | nt | 10µM* | -23%[9.22 µM] | nt
CCCCc1c(CCC)c(=N)c2ccccc2n1C | 15% | -4%[10 µM] | -22% | -5% | 8.9µM* | -3%
O=C(c1ccc(Cl)cc1)c1c[nH]c(C(=O)C(Cl)(Cl)Cl)c1 | -11% | -21% | ? | 8.9µM* | 0% | -2%
CC1=C(C(=O)OCCOc2ccccc2)C(c2ccc(C)o2)C2=C(CC(C)(C)CC2=O)N1 (centres undefined) | -1% | -6% | ? | ? | -29% | -8%
O=C(Cc1nc(-c2ccc(Br)s2)cs1)NCCN1CCOCC1 | 6% | -2%[10 µM] | -15% | -2% | -7% | -2%
CCCCOC(=O)c1ccc(O)cc1 | ? | ? | -17% | 16% | 7% | 13%
CCn1cc[n+](C)c1P(c1ccccc1)c1ccccc1 | ? | 10%[1.9 µM] | 25µM* | 8% | ? | -2%
Cc1cc(NC(=O)C2=C(O)c3ccccc3S(=O)(=O)N2C)no1 | ? | ? | -5% | 0% | 3% | -2%
COc1ccc(CCNC(=O)CSc2nnc(-c3cccc(C)c3)o2)cc1OC | 11% | -5% | -26% | 18µM* | -4% | -2%
CC(C)C(=O)Nc1ccccc1N1CCN(S(C)(=O)=O)CC1 | -4% | -10%[0.074 µM] | 1% | -9% | -24% | 4%
CCC(C)Nc1nnnc2c1sc1nc3c(cc12)COC(C)(C)C3 (centres undefined) | ? | -55% | nt | 10µM* | 21% | 2%
O=Cc1cnc(N2CCN(c3ccccc3)CC2)s1 | nt | -12% | nt | 4µM* | 26% | 0%
Cc1ccc(C)c(SCC(=O)OCC(=O)N2CC(C)OC(C)C2)c1 (centres undefined) | 14%[46 µM] | 9%[10 µM] | nt | 6% | 32% | 4%
